# The whole screen tested about 310,000 compounds, of which about 14,000 (4.5%) showed an effect of 50% or more. The effect is printed as a negative number. For the sample, strong results were picked, then their nearest neighbours and some compounds at random.
# Target: human ether-à-go-go-related gene (hERG) potassium channel (human, UniProt Q12809)
# Test: primary screen, population patch clamp on CHO cells stably expressing hERG; higher = less effect of the substance
# 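Also: peak tail current of the secondary pulse compared with the same well before compound.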
# human ether-à-go-go-related gene (hERG) potassium channel, sequence (Q12809 whole entry, looked up): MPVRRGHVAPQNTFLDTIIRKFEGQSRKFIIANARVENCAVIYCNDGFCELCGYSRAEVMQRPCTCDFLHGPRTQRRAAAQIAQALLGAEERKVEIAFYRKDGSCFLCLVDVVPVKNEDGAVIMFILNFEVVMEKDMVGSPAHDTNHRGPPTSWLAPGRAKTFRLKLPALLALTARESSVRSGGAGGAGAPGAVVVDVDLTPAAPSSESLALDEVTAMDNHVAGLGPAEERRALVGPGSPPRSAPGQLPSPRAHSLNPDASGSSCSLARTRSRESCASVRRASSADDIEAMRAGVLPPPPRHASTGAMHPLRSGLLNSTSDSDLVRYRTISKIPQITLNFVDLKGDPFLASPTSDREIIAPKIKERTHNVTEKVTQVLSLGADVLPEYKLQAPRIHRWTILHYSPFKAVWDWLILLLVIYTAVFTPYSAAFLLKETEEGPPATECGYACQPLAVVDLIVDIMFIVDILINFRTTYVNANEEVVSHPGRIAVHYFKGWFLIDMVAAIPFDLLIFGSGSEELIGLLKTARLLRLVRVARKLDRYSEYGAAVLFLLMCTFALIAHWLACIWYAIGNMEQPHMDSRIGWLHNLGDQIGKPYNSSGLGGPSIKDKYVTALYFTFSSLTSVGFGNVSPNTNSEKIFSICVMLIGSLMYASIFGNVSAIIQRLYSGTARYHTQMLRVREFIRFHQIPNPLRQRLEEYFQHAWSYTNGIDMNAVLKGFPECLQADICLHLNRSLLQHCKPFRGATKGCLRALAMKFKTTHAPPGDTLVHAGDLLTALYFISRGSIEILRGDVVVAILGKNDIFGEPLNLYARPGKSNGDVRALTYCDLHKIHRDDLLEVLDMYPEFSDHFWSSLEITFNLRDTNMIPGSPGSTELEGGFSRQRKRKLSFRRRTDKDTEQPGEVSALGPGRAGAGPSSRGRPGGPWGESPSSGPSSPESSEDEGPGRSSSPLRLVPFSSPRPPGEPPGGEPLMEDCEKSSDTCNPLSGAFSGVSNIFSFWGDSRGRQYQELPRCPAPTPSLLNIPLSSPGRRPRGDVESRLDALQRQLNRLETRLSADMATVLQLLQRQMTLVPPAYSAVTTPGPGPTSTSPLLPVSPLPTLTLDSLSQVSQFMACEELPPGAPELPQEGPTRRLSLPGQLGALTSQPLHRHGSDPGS
row,Structure (SMILES),"hERG current change (%, negative = inhibition) at 10uM [%]"
1,CN(/N=C/c1ccccc1O)C(=S)c1ccccc1,-3.8
2,Cc1ccc(Oc2ccccc2/C=C/C(=O)O)cc1,14.6
3,CCOC(=O)C(C)Oc1cccc2c(=O)n(CC(=O)NCc3ccc(F)cc3)ccc12 (stereo not shown),-4.43
4,CCCc1ccc(OCC(=O)Nc2cc(S(=O)(=O)CC)ccc2O)cc1,-58.1
5,COc1ccc(C2CC(c3cccs3)=NN2C(=O)CSC2=NCCS2)cc1 (stereo not shown),-11
6,O=C(CSc1nc(-c2ccc(F)cc2)cs1)N1CCOCC1,-25.4
7,C/C(=N\Nc1ccc(C)c(Cl)c1)c1ccncc1,24.8
8,O=C(Nc1cccc(S(=O)(=O)N2CCCCCC2)c1)C1CCC1,-57.4
9,Cc1ccc(CNC(=O)C2CCC(=O)N(CCc3cccc(F)c3)C2)cc1 (stereo not shown),-38
10,CCOC(=O)N1CCN(C(=O)/C(=C/c2ccc(OC)cc2)NC(=O)c2ccccc2)CC1,-68.4
11,CCOC(=O)c1cnc(SCc2nc(N)nc(Nc3ccccc3OC)n2)nc1N,-2.39
12,Cc1ccc(NC(=O)c2cc([N+](=O)[O-])ccc2NCc2cccnc2)cc1Cl,-41.7
13,CC1CCCN(CCC(=O)Nc2ccc(F)c(F)c2)C1 (stereo not shown),-30.1
14,O=C(CSc1nc2[nH]ncc2c(=O)[nH]1)Nc1cccc([N+](=O)[O-])c1,-19.2
15,O=C(NC1CCCCC1)N1CCN(C(=O)c2ccco2)CC1,-6.24
16,CCC(=O)N1N=C(c2cccs2)CC1c1ccc(OC)cc1 (stereo not shown),15.9
17,O=C(Cn1cc(Cl)ccc1=O)c1ccc(Cl)cc1,11.7
18,COc1ccc(OCC(=O)NNC(=S)NC(=O)c2ccc([N+](=O)[O-])cc2)cc1,15.6
19,O=[N+]([O-])c1ccc(N2CCN(S(=O)(=O)c3ccccc3)CC2)cc1NCc1cccnc1,1.8
20,CCN(CC)C(=O)C1CCCN(Cc2cccc(Oc3ccccc3)c2)C1 (stereo not shown),-19.6
21,Nc1c(Cl)ncnc1N/N=C/c1ccnc2ccccc12,1.91
22,Cc1ccc(-n2cc(CCCCCCCCC(=O)O)nn2)cc1,-12.3
23,COc1ccc(OCC(=O)N2CCN(S(=O)(=O)c3ccc(Cl)s3)CC2)cc1,-0.573
24,CCOC(=O)Cn1c(=O)oc2cc(S(=O)(=O)N3CCc4ccccc43)ccc21,-2.03

row,Structure (SMILES),"hERG current change (%, negative = inhibition) at 10uM [%]"
1,Cc1nnc(NC(=O)CSc2nc3c(c(=O)n(C)c(=O)n3C)n2C(C)C)s1,-0.769
2,Cc1csc(=O)n1CCC(=O)OCC(=O)c1ccc(Br)cc1,-18.4
3,CCOC(=O)COc1ccc(C(=O)Nc2cccc(Cl)c2C)cc1,18.9
4,CS(=O)(=O)N1N=C(c2cccs2)CC1c1ccccc1 (stereo not shown),-11.3
5,CCCNC(=O)c1ccc(S(=O)(=O)c2ccc(OC)cc2)c([N+](=O)[O-])c1,-31.2
6,CCCc1[nH]n(-c2ccc(F)cc2)c(=O)c1C=Nc1ccc(C)cc1,4.95
7,CC(=O)c1cccc(CN2CCCC(CCC(=O)NCc3ccc(C)o3)C2)c1 (stereo not shown),-16.2
8,O=C(COC(=O)CCNS(=O)(=O)c1cccs1)Nc1cc(C(F)(F)F)ccc1Cl,-26.1
9,COc1ccc(C(=O)COC(=O)/C=C/c2ccc(S(=O)(=O)Nc3cccc(S(N)(=O)=O)c3)cc2)cc1,4.88
10,COc1ncnc2c1sc1nc(-c3ccccc3)c3c(c12)CCCC3,15.6
11,CCOc1cc(CNc2ccc(N(C)C)cc2)cc(Br)c1OCC(=O)NC(C)(C)C,-17
12,O=C(COc1ccc(Cl)cc1)N1CCN(c2ccc([N+](=O)[O-])c(N3CCCCC3)c2)CC1,2.92
13,Cc1cc(Cl)ccc1OCC(O)CNCCc1ccc(S(N)(=O)=O)cc1 (stereo not shown),-67.6
14,C=CCNC(=O)N1CCc2[nH]c3ccc(F)cc3c2C1,6.56
15,COc1cccc(SCC2CSc3nc4ccccc4c(=O)n32)c1 (stereo not shown),-22.3
16,CCOC(=O)N1CCN(C(=O)COC(=O)C2CCN(S(=O)(=O)c3c(C)c(C)cc(C)c3C)CC2)CC1,-51.9
17,CC(O)CNCCCOc1ccc(Cl)cc1C(C)(C)C.O=C(O)C(=O)O (stereo not shown),-15.9
18,CSc1ccc(CNC(=O)C2CCC(=O)N(Cc3cccc(F)c3)C2)cc1 (stereo not shown),-62.4
19,CCOc1ccccc1N1CC(C(=O)N2CCN(Cc3ccc(C#N)cc3)CC2)CC1=O (stereo not shown),-67.3
20,CCOc1ccc(OCCOCCN2CCCC2)cc1.O=C(O)C(=O)O,0.376
21,O=C(c1ccco1)N1CCN(C(=O)c2sccc2-c2ccccc2)CC1,-8.12
22,CC(C)Oc1cccc(C(=O)C2CCCN(C(=O)c3ccc4c(c3)OCO4)C2)c1 (stereo not shown),-26.9
23,O=C(COc1ccc(C(=O)NCc2cccnc2)cc1)Nc1cccc(C(F)(F)F)c1,-60.6
24,CCN(C(=O)CN1CCN(c2cccc(C(F)(F)F)c2)CC1)c1c(N)n(Cc2ccccc2)c(=O)[nH]c1=O,-20.3

row,Structure (SMILES),"hERG current change (%, negative = inhibition) at 10uM [%]"
1,CCOC(=O)C1CCN(S(=O)(=O)c2c(C)[nH]c(=O)[nH]c2=O)CC1,-0.439
2,CN1C(=O)C(=Cc2ccc(N3CCCCCC3)o2)C(=O)N(C)C1=S,6.46
3,CCOc1ccc(CCNC(=O)c2ccc(CS(=O)Cc3cccc(Cl)c3)o2)cc1 (stereo not shown),-76
4,O=C(/C=C/c1cn(-c2ccccc2)nc1-c1ccc2c(c1)OCCO2)NCCO,-51.1
5,CCC(O)C1CCN(Cc2cn(Cc3ccccc3)nc2-c2cc3ccccc3o2)CC1 (stereo not shown),-65.1
6,Cc1ccc(C)c(N(CC(=O)NC(C)(C)C)C(=O)CCC(=O)Nc2nccs2)c1,2.56
7,O=c1c2ccccc2nc2n1C(CSCc1ccccc1)CS2 (stereo not shown),-37.1
8,Cc1onc(-c2cccc(Cl)c2Cl)c1C(=O)O/N=C(\N)c1ccc([N+](=O)[O-])o1,-65
9,CC12CCC(=O)N1C(C(=O)Nc1ccccc1N1CCCCC1)CS2 (stereo not shown),-15.9
10,Cc1cccc(C(=O)NCC(=O)NC(C)c2ccc(-n3ccnc3)cc2)c1 (stereo not shown),-68.5
11,COc1ccc(-c2cn(Cc3ccc(C(N)=O)cc3)c(-c3ccncc3)n2)cc1,-60.1
12,CC12CN(C(=O)c3ccccc3Br)CC(C)(CN(C(=O)c3ccccc3Br)C1)C2=O,-4.96
13,CC(C)CNC(=O)NC(=O)COC(=O)c1cc(F)cc(F)c1,-4.56
14,CCCCSc1n[nH]c(N)n1,14
15,COc1ccc(OCC(NS(=O)(=O)c2ccc(-n3cnnn3)cc2)C(C)C)cc1 (stereo not shown),-52.2
16,CC#CC[N+](C)(C)CCCCCCCC.[Br-],-40.1
17,CN1C(=O)C(=O)/C(=C(/O)c2ccc(Br)cc2)C1c1ccccc1F (stereo not shown),8.71
18,COc1ccc(-c2nnn(-c3cc(Cl)cc(Cl)c3)c2N)cc1,18.3
19,O=C(c1ccc2ccccc2c1)N1CCc2ccccc21,3.51
20,O=C(c1ccc(F)cc1)N1CCC(N2CCOCC2)CC1,-5.45
21,NC(=O)CN(C/C=C/c1ccccc1)C/C=C/c1ccccc1,20.6
22,COCCNC(=O)c1cc(-c2ccccn2)nc2ccc(S(=O)(=O)N3CCC(C)CC3)cc12,-61.8
23,Nc1cc(=O)[nH]c(N)n1,15.9
24,COc1ccc(OCC(=O)NCC(c2ccc(OC)cc2)N2CCCCC2)cc1 (stereo not shown),-33.1

row,Structure (SMILES),"hERG current change (%, negative = inhibition) at 10uM [%]"
1,O=C(CN1C(=O)S/C(=C\c2ccc(F)cc2)C1=O)NCCCn1ccnc1,-58.9
2,COc1ccc(CC(=O)NCc2nnc(SCc3ccc([N+](=O)[O-])cc3)n2C)cc1,-63.6
3,CCOC(=O)c1sc(NC(=S)NC(=O)C23CC4CC(CC(C4)C2)C3)cc1C,20.2
4,c1ccc2c(CSCCc3ccncc3)cccc2c1,-17.6
5,COc1cc(/C=C(/C#N)C(=O)Nc2ccccc2)c(Br)cc1OCc1ccc(C(=O)O)cc1,9.98
6,Cc1ccc(-c2cn3nc(C)c(C)nc3n2)cc1,-6.47
7,O=[N+]([O-])c1ccc2c(c1Nc1ccccc1Cl)=NC1(CCCCC1)N=2,3.29
8,Cc1cccc(Nc2ccc(NCc3ccccc3)nn2)c1,-51.8
9,CCN(CC)S(=O)(=O)c1ccc(-c2nnc(SCC(C)=O)o2)cc1,-8.48
10,CCOC(=O)C1=C(COC(=O)CCOc2cc(C)ccc2C)NC(=O)NC1C (stereo not shown),-26.5
11,O=C(CC1CCCCC1)Nc1ccccc1-c1ccccc1,6.47
12,CCc1ccc(N(CC(=O)Nc2ccccc2C(=O)N2CCCC2)S(C)(=O)=O)cc1,-10.6
13,COc1cc(C2=NOC(C(=O)Nc3ccc4c(c3)OCO4)C2)cc(OC)c1OC (stereo not shown),16.6
14,COc1ccc(CCNC(=S)N2CCC(Cc3ccccc3)CC2)cc1OC,-41.1
15,CC(=O)N(c1ccc2oc(=O)sc2c1)S(=O)(=O)c1cccc2cccnc12,5.98
16,Cc1ccc(C(=O)O/N=C(\N)c2nonc2N)cc1,-8.67
17,CCCn1cnc2cc(NCc3ccccn3)ccc21,-18.8
18,Br.Cc1cccc(C2CN(C)CCc3c2cc(O)c(O)c3Cl)c1 (stereo not shown),-51.1
19,Cc1cccc(Cn2cccc2/C=C2/C(=N)N3C=CSC3=NC2=O)c1,-1.72
20,Cc1ccccc1-c1nnc(CN2CCN(C(=O)c3ccco3)CC2)o1,-14.2
21,c1ccc2c(N3CCCC3)nc(-c3ccncc3)nc2c1,-56.9
22,CN(C)CCN=Cc1c(O)n(Cc2ccc3c(c2)OCO3)c(=O)c2ccccc12,-13.8
